# Compound activity: PubChem, several laboratories
# Shn3 inh set2 = reduces Shn3 3'UTR luciferase signal in osteoblasts. Clone20 osteoblast Shn3 3'UTR firefly luciferase, 24 h. inhibition, % at 12.5 µM. hit rate 0.52% among 360,000. AID 588674;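 active = mean inhibition of at least 75% with every replicate also reaching 75%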;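 also: 0% = median of neutral control wells and 100% = pilot-screen positive control compound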
# Peg3 promoter = Peg3 promoter activity inhibition. HeLa PEG-Prom luciferase reporter, luminescence, overnight. hit rate 1.7% among 360,000. inhibition, % at 20 µM;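 active = inhibition of at least 50% at 20 µM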
# KKLEB tox = counter-screen for CF NF-kB inhibitors: cytotoxicity; activity change (cytotoxicity), % at 5 µM; hit rate 0.36% among 360,000; KKLEB CF airway cells viability, ATPlite luminescence, overnight; hits give low values; cells stimulated with P. aeruginosa culture filtrate; AID 602141;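 active = corrected activity change at or below -50% at 5 µM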
# CF NFkB inh = inhibitors of cystic fibrosis induced NF-kB. hit rate 0.86% among 360,000. KKLEB NF-kB-GFP reporter, PAF-induced, GFP fluorescence overnight. inhibition, % at 5 µM;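 active = at least 50% inhibition at 5 µM, scaled per plate between neutral and stimulator controls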;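 also: PAF is a Pseudomonas aeruginosa culture filtrate used as stimulus; plate controls were PAF-stimulated DMSO wells for no effect and unstimulated DMSO wells for full effect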
# TRPM1 prom inh = MITF TRPM1 promoter inhibition in SK-MEL-5 cells. SK-MEL-5 TRPM1 promoter luciferase, 24 h. inhibition, % at 12.5 µM. hit rate 0.83% among 330,000. AID 488899;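 active = mean inhibition across replicates of 60% or more, whatever share of single replicates reaches that level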
# HIF-2a block = blocks HIF-2a reporter activity | 786-0 RCC cells HIF-2a reporter, luciferase luminescence, overnight | inhibition, % at 18.8 µM | hit rate 0.72% among 360,000 | AID 624352;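 active = inhibition of the luminescence signal of 40% or more relative to plate controls, in a single-dose primary screen at 18.75 µM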
# CF NFkB inh conf = CF NF-kB inhibition confirmation, single concentration; shares compounds with CF NFkB inh; KKLEB CF airway cells, PAF-induced NF-kB-GFP fluorescence, overnight; inhibition, % at 5 µM; hit rate 64% among 1,300; AID 602472; in the data active = inhibition above about 40%;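 also: stimulus PAF is a Pseudomonas aeruginosa filtrate and not platelet activating factor; plate controls were DMSO wells with stimulus for no effect and unstimulated DMSO wells for full effect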
# Starred values were filed as active, the others as inactive; · = not tested or not shown. A selection: hits, their analogues and other compounds. The true share with any hit is near 2.8%.
SMILES,Shn3 inh set2,Peg3 promoter,KKLEB tox,CF NFkB inh,TRPM1 prom inh,HIF-2a block,CF NFkB inh conf
O=C(Nc1nc2ccc(F)cc2s1)C1CCN(S(=O)(=O)c2cc([N+](=O)[O-])ccc2Cl)CC1,65.0,-36.3,-16.7,78.8*,21.4,-209.1,72.3*
O=c1c(/C=N/N2CCOCC2)c(C(F)(F)F)[nH]n1-c1ccccc1,-2.2,-2.2,-3.9,3.8,-7.8,3.2,·
COc1ccc(CCC(=O)Nc2cccc(S(=O)(=O)N3CCCCCC3)c2)cc1OC,24.1,15.4,-4.1,14.1,19.9,13.3,·
C/C=C/COC(=O)c1[nH]c2c(c1C)C(=O)CC(c1ccco1)C2 (stereo not drawn),73.0,-5.6,-31.5,61.9*,·,15.5,84.6*
C[C@@H]1CC=C[C@H]2[C@H]1C(=O)N(Cc1ccccc1)[C@H]2c1cccc([N+](=O)[O-])c1,86.6*,17.9,-21.4,56.2*,-7.6,13.3,16.4
Cc1cccc(C)c1N1CCN(C(=O)Cn2cncn2)CC1,1.4,8.8,-2.2,11.3,-0.8,17.9,·
Cc1c(C(=O)OC2CCCC2)[nH]c2c1C(=O)CC(c1ccco1)C2 (stereo not drawn),89.8*,-25.9,-31.1,50.5*,24.7,-46.9,82.3*
CC12C=CC(=O)C=C1CCC1C2C(=O)CC2(C)C1CCC2(O)C(=O)CO (stereo not drawn),-1.1,3.6,21.8,35.7,-2.8,5.4,·
CC(=O)c1c(C)n(-c2ccc(C)cc2C)c2ccc(O)cc12,15.0,13.7,-10.4,64.8*,-12.9,33.8,68.5*
Cc1ccc(S(=O)(=O)CCC(=O)OCC(=O)NC(=O)c2ccccc2)cc1,3.2,-17.0,-3.5,16.5,-2.4,4.1,·
CC(C)C[C@@H](CN1CCCC1CN1C(=S)NC[C@@H]1Cc1ccc(O)cc1)N1C[C@H](Cc2ccc(O)cc2)N(CCc2ccccc2)C1=S (stereo partly drawn),42.7,91.1*,-11.3,59.3*,34.6,-36.9,61.0*
Cc1ccc(NC(=O)CN(C)C(=O)c2nn(C)c(=O)c3ccccc23)cc1,3.8,16.6,17.0,1.8,9.5,6.9,·
COc1ccc(OCC(O)CNC(C)c2ccccc2)cc1 (stereo not drawn),-0.5,-5.9,-12.9,-3.7,-13.8,18.4,·
Cc1ccc(/C=C/C(=O)c2ccc(C)cc2)cc1,-18.8,-196.4,2.2,-16.8,-48.6,-152.5,·
Oc1c(C(c2ccccc2)N2CCCCC2)ccc2ccccc12 (stereo not drawn),-4.1,19.9,-31.1,68.1*,·,11.0,26.8
CCCOc1c(Br)cc(C(=O)OCc2cc(=O)n3ccsc3n2)cc1OC,8.4,13.5,3.4,57.6*,29.5,7.9,26.2
COc1ccc(CC(=O)N(CCC2=CCCCC2)c2c(N)n(Cc3ccccc3)c(=O)[nH]c2=O)cc1,-2.5,16.6,0.3,-13.5,·,12.9,·
O=C(NCCc1cccs1)Nc1nnc([C@H]2C[C@H](O)[C@@H](CO)O2)s1,-4.2,-10.6,12.3,-5.5,·,7.8,·
COc1ccccc1C(c1nnnn1Cc1ccccc1)N1CCN(C2CCCC2)CC1 (stereo not drawn),8.7,0.2,-8.7,16.8,-2.2,8.1,·
COc1cc(OC)cc(C(=O)N[C@H](C(=O)NC2CCCc3ccccc32)C(C)C)c1 (stereo partly drawn),26.5,26.8,3.0,-5.4,1.3,13.1,·
O=C1OC(c2ccccc2)(c2cc(Br)ccc2O)c2ccccc21 (stereo not drawn),-8.4,104.2*,-20.3,74.6*,-8.3,31.5,49.5*
Cc1cccc(C)c1NC(=O)C(c1ccccc1)N1CCC(c2ccccc2)CC1 (stereo not drawn),·,·,·,·,·,7.8,·
Nc1nc(N)nc(-c2ccc(Cl)c(Cl)c2)n1,-132.2,-302.4,-12.5,79.4*,-78.1,-232.9,91.3*
CC(=O)Nc1ccc(-c2ccnc3c2CC(C(=O)NCc2ccco2)O3)cc1 (stereo not drawn),6.4,-16.1,-44.3,60.0*,·,26.9,60.9*
Cc1ccc(-c2cc(C(F)F)nc(S(C)(=O)=O)n2)cc1,69.6,98.4*,-33.2,50.8*,33.6,9.8,-65.8
SMILES,Shn3 inh set2,Peg3 promoter,KKLEB tox,CF NFkB inh,TRPM1 prom inh,HIF-2a block,CF NFkB inh conf
Cn1nc(C(=O)NNC(=O)Cc2ccc(S(=O)(=O)N3CCOCC3)s2)c2ccccc2c1=O,6.2,-2.5,17.0,-15.4,5.2,8.3,·
O=C1CCCc2oc3c(c21)CCCC3,-3.9,-2.2,3.4,18.0,-2.0,13.5,·
Cc1cc(N)ccc1NC(=O)CN1CCCC1,4.9,10.3,-5.9,11.7,6.4,12.4,·
COc1cc(C(=O)Nc2ccc3c(c2)CCCN3C(=O)c2ccco2)c([N+](=O)[O-])cc1OC,2.7,3.0,-13.8,-19.4,3.9,0.4,·
CC1CCN(CC2C(=O)O[C@@H]3C[C@@]4(C)CCC[C@H](C)C4=C[C@H]23)CC(C)(C)C1 (stereo partly drawn),-6.9,-17.4,-20.8,83.5*,74.2*,-16.2,33.7
COCCCNC(=O)c1c(N)n(/N=C/c2cccnc2)c2nc3ccccc3nc12,-2.2,47.1,-4.3,-30.6,-16.6,1.2,·
COc1ccccc1[C@]1(C)ON(c2ccccc2C(F)(F)F)C1=O,-5.0,81.9*,-14.4,55.5*,58.9,35.3,70.2*
c1ccc2c(c1)Nc1ccncc1S2,-3.9,0.1,-3.7,52.4*,-6.7,25.4,77.4*
C[C@@]12C(=O)Nc3cc(F)c(F)cc3C(=O)N1[C@H]1c3cc(Cl)ccc3OC[C@@H]1[C@@H]2c1ccccc1,25.1,36.7,-16.7,3.6,1.4,-7.1,·
CCOc1ccc(CCN2C(=S)N([C@@H](Cc3ccc(O)cc3)CN3CCC[C@@H]3CN3C(=S)NC[C@@H]3CC(C)C)C[C@@H]2Cc2ccc(O)cc2)cc1,16.6,100.7*,-16.3,55.4*,·,-48.4,-15.0
COc1ccc(-c2oc(NC(=O)CSc3ncn[nH]3)c(C#N)c2-c2ccc(OC)cc2)cc1,-28.8,30.5,2.2,41.6,3.6,7.1,·
Cc1nc(SCc2nc3ccc(C(=O)c4ccccc4)cc3[nH]2)c2oc3ccccc3c2n1,3.2,6.5,16.9,-17.0,-6.0,1.9,·
CC[C@@H]1CC=C[C@H]2[C@H]1C(=O)N(Cc1ccccc1)[C@H]2c1ccoc1,13.7,87.8*,-18.7,59.2*,17.2,32.3,13.0
Cn1cc([N+](=O)[O-])c(C(=O)Nc2ccc(C3CCCCC3)cc2)n1,-26.0,-35.2,-23.8,52.1*,5.3,-123.6,-175.2
COCC(=O)N1CCC(Oc2ccc(C(=O)NCCc3ncccc3C)cc2)CC1,-7.5,22.4,31.1,-0.1,-4.7,-6.1,·
COc1cccc(N2CCN(c3c(C#N)c(C(F)(F)F)nn3C)CC2)c1,23.9,-3.7,-3.9,51.8*,-17.5,19.9,61.2*
O=[N+]([O-])c1cc([N+](=O)[O-])c(Oc2ccc(Cl)c3cccnc23)cc1NN1CCCCC1,-5.8,6.5,-12.0,25.0,3.3,15.6,·
